Reference: PubChem BioAssay AID463173 (ICCB-Longwood Screening Facility, Harvard Medical School, 2010)
Out of some 52,000 compounds screened, about 4,300 (8.3%) were called active. Shown is part of a subset that was picked to be rich in actives. A number with no mark means an inactive call. No stated cut-off is given here; in the data, active means survival mostly below about 52% (no sharp cut-off); inactive means mostly above about 56%.

The compounds below were run on DeltatarO mutant (assay: S. aureus survival, RN4220 and DeltatarO strains – OD600, teichoic acid synthesis inhibitors, primary screen (AID 463173)). Conditions: S. aureus RN4220 wild type/DeltatarO growth, OD600, 18 h, active compounds read low, screened at 18.75 µg/mL (by protocol).

SMILES	survival
CCOc1ccccc1Nc1sc(C(=O)c2ccccc2)c(N)c1C(=O)NCCc1ccccc1	99%
CC(C)(C)c1ccc(Cn2c(=N)n(CC(O)c3ccco3)c3ccccc32)cc1 (stereo not given)	5% (active)
COc1ccc(OC)c(-c2noc(N3CCN(c4ccc(C(C)=O)cc4)CC3)n2)c1	134%
CCOC(=O)c1cnc2ccc(OCC)cc2c1NCCN(C)C	95%
Cc1ccc(CNC(=O)c2cc3c(s2)-c2ccccc2SC3)cc1	94%
CCOc1ccc(-c2cc(C)n3nc(C(=O)Nc4cc(Cl)ccc4O)cc3n2)cc1	62%
O=C(Nc1cc2c(cc1C(=O)c1ccc(Br)cc1)OCCO2)c1ccc(Cl)cc1	102%
CCOc1ccccc1-c1nc(-c2ccc(-c3ccccc3)nc2OCC)no1	4% (active)
CCc1ccc(-c2cn3c(n2)sc2cc(C(=O)NC4CCCCC4)ccc23)cc1	87%
Cc1nc2ccc(S(=O)(=O)CCC(=O)Nc3ccc(C(C)C)cc3)cc2s1	50%
O=C(Nc1ccccc1F)c1oc2ccccc2c1NC(=O)c1c(F)cccc1F	26% (active)
Cc1cc2oc(C(=O)Nc3ccc(S(=O)(=O)N4CCC(C)CC4)cc3)cc(=O)c2cc1C	72%
COc1ccc(C(=O)NCc2ccc3c(c2)CCN3C(=O)c2ccncc2)cc1	88%
Cc1ccc(-n2nnc(-c3nc(-c4cccs4)no3)c2N)c(C)c1	101%
COc1ccc(-c2nc3sc(CCNC(=O)c4cc(OC)c(OC)c(OC)c4)c(C)n3n2)cc1	83%
COc1cccc(C(=O)NCCSc2c(-c3ccc(F)cc3)[nH]c3ccccc23)c1OC	52%
N#Cc1c(C(F)(F)F)cc(=O)n2c1[nH]c1ccccc12	37% (active)
COc1ccc(N(C(=O)Cn2nnc3ccccc32)C(C(=O)NCc2ccccc2)c2ccc(F)cc2)cc1 (stereo not given)	42% (active)
O=C(CN1CCC(n2nnc3cc(C(F)(F)F)ccc32)CC1)Nc1ccc(N2CCCC2)cc1	86%
COc1ccc2c(Sc3ccccc3)c(C(=O)N3CCC(C)CC3)[nH]c2c1	69%
Cc1c(Cl)cccc1NC(=O)c1cc(-c2cccs2)on1	66%
CCOc1ccc(CCNC(=O)Cn2nnc(-c3ccc(C(F)(F)F)cc3)n2)cc1OCC	82%
O=C(NCCCN=C1NS(=O)(=O)c2ccccc21)c1ccncc1	85%
CCc1cccc(NC(=O)c2cc3c(=O)[nH]c4ccccc4c3n2C)c1	89%
Cc1ccc(NC(=O)Cn2c(=O)n(Cc3nc(-c4ccccc4)no3)c(=O)c3cc4c(cc32)OCO4)cc1C	77%
Cc1cc(C)cc(NC(=O)CCCc2nc(-c3ccccc3Cl)no2)c1	89%
Cn1c(=O)c2c(-c3ccccc3)n3c(c2n(C)c1=O)C(c1ccc([N+](=O)[O-])cc1)Nc1ccccc1-3 (stereo not given)	34% (active)
CCCC(=O)Nc1nnc(SCc2cc(=O)c3ccc(C)cc3[nH]2)s1	122%

SMILES	survival
O=C(O)c1cc(-n2c(/C=C\c3ccc(F)cc3)nc3ccccc3c2=O)ccc1Cl	94%
CCS(=O)(=O)N1CC(=O)N(c2ccc(C)c(C)c2)C(C)(C(=O)NC2CCCCC2)C1 (stereo not given)	87%
Cc1ccc(-c2nc3ccccn3c2Nc2ccc3c(c2)OCCO3)s1	79%
O=C(Nc1ccccc1C(F)(F)F)N1CCC2(CC1)Oc1ccccc1C(=O)N2Cc1ccccc1F	67%
CN(C)Cn1c(O)c(N=NC(=O)c2ccccc2)c2ccccc21	93%
Cc1ccc(-c2cc(C(=O)Oc3ccccc3)c3cc(C)ccc3n2)cc1	76%
CCC(C)Cn1c(COc2ccc(OC)cc2)nc2ccccc21 (stereo not given)	-1% (active)
COC(=O)c1ccc(NC(=O)c2cc3cc(C)ccc3n2C)cc1	66%
COc1ccc(C)cc1NS(=O)(=O)c1cc2c3c(c1)CC(=O)N3CCC2	105%
COc1ccc(C(=O)CN2CCN(S(=O)(=O)c3ccc(C(C)C)cc3)CC2)cc1	81%
Cc1sc2ncn(CC(=O)N3CCN(c4cccc(Cl)c4)CC3)c(=O)c2c1S(=O)(=O)N1CCC(C)CC1	149%
CCOC(=O)c1cccc(Nc2cc(C)nc(C)n2)c1	65%
CCN(CC)C(=O)c1sc(NC(C)=O)c(C(=O)OC)c1C	99%
O=C(Nc1ccc(S(=O)(=O)N2CCC(c3nc4ccccc4s3)CC2)cc1)c1ccccc1F	57%
COc1ccc(CCNC(=O)CSc2nc3ccccc3nc2Cc2ccc(C)cc2)cc1OC	35% (active)
Cc1ccc(Cl)cc1NC(=O)C(C)n1nnc2sc3c(c2c1=O)CCCC3 (stereo not given)	69%
CC1CCN(C(=O)CSc2c3c(nc4ccc(Cl)cc24)CCCC3)CC1	0% (active)
O=C(CS(=O)(=O)c1nc(-c2ccc(Cl)cc2)cn1-c1ccccc1)Nc1ccc(F)cc1F	50% (active)
O=C(Cn1nc(-c2ccccc2)ccc1=O)NCC1COCCO1 (stereo not given)	92%
O=c1cc(CN2CCN(S(=O)(=O)c3ccc(Cl)cc3)CC2)nc2sc(-c3ccccc3F)nn12	104%
O=C(Cn1c(=O)sc2ccccc21)Nc1cccc(Cl)c1	83%
COc1ccc(NC(=O)Cn2c(=O)n(CCC(=O)NCC3CCCO3)c(=O)c3cc(OC)c(OC)cc32)cc1 (stereo not given)	72%
COc1ccccc1-c1nnc(SCC(=O)c2ccc(Cl)cc2)n1-c1ccccc1	1% (active)
COc1ccc(CC(=O)NCc2nc3cccnc3n2Cc2ccccc2)cc1	80%
C=CCNC(=O)CN1CCC(n2nnc3cc(C(F)(F)F)ccc32)CC1	79%
COc1cccc(N2CCN(C(=O)c3cc4c(s3)-c3ccccc3OC4)CC2)c1	98%
Cc1cccc(C)c1NC(=O)c1nc(S(C)(=O)=O)ncc1N(Cc1ccc(F)cc1)Cc1ccco1	46%
